Data from PubChem BioAssay AID2284368 (EPA ToxCast).
Records with an inconclusive call do not appear. Activity calls are given as the source filed them. The calls were made as follows: active = hit-call score of the fitted dose curve at least 0.9, where 1 is the maximum; inconclusive = response in the unintended direction; inactive = score below 0.9.

What follows are compounds tested against Estrogen receptor (Homo sapiens) (UniProt P03372) (assay: ATG_hERa_EcoTox2: Attagene TRANS-FACTORIAL EcoTox-2 HepG2 Assay for human Estrogen Receptor (ER)).
Chain of Estrogen receptor (Homo sapiens) (P03372 whole entry, looked up): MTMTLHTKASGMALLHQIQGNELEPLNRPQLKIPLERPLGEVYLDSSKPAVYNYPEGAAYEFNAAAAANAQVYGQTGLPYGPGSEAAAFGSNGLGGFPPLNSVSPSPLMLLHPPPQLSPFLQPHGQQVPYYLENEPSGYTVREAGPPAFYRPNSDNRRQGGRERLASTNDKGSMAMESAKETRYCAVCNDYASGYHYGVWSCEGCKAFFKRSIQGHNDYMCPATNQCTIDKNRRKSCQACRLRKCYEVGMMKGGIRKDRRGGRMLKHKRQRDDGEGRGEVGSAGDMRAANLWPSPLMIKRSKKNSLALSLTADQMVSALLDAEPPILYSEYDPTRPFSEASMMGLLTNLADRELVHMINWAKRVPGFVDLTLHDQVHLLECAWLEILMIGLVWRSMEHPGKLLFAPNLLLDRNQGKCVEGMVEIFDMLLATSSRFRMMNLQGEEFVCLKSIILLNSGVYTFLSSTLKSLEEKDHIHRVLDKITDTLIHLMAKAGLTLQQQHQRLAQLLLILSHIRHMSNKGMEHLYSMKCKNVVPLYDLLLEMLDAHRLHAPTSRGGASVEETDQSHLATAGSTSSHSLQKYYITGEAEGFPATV
Description: ATG_EcoTox2 is a cell-based, multiplexed assay created by modifying the existing Attagene TRANS-FACTORIAL system to include a panel of nuclear receptors from some or all the following species: human (Homo sapiens), african clawed frog (Xenopus laevis), rainbow trout (Oncorhynchus mykiss), japanese medaka (Oryzias latipes), and zebrafish (Danio rerio). The ECOTOX2-FACTORIAL format uses HepG2, a human liver cell line, with measurements taken at 24 hours after chemical dosing in a 24-well plate. ATG_hERa_EcoTox2 is one of 29 assay components measured or calculated from the ATG_EcoTox2 assay. It is designed to make measurements of mRNA induction, a form of inducible reporter, as detected with fluorescence intensity signals by Reverse transcription polymerase chain reaction (RT-PCR) and Capillary electrophoresis technology.The assay endpoint ATG_hERa_EcoTox2 was analyzed in the positive analysis fitting direction relative to DMSO as the negative control and baseline of activity. Using a type of inducible reporter, measures of mRNA for gain-of-signal activity can be used to understand the reporter gene at the transcription factor-level as they relate to the gene ER. Furthermore, this assay endpoint can be referred to as a primary readout, because this assay has produced multiple assay endpoints where this one serves a reporter gene function. To generalize the intended target to other relatable targets, this assay endpoint is annotated to the nuclear receptor intended target family, where the subfamily is steroidal.
Human liver HepG2 cells are transiently transfected with multiple reporter transcription units (MRTUs) in 6-well plates using FuGene 6 reagent (Roche; 3 ml FuGene/1 mg DNA). The MRTU constructs are regulated by a cis-regulating element (promoter). Each RTU expresses a GAL4-UAS that regulates the transcription of a nearby target reporter gene sequence. A major difference between the CIS and TRANS system is that in CIS activities of endogenous TFs are measured, whereas the TRANS assay evaluates changes in activities of exogenous, chimeric NR-Gal4 proteins. […] At the end of 24 hour incubation, total RNA was isolated using TriZol reagent (Invitrogen). The isolated RNA is then reverse-transcribed using oligo(dT) primer and Mo-MLV reverse transcriptase (Invitrogen) with DNAse I (Ambion) treatment for 30 min. The one-tenth of the produced cDNA was amplified by PCR using Taq DNA polymerase (Invitrogen) and two reporter sequence-specific primers. The PCR products were fluorescently labeled by primer extension with 6-arboxyfluorescein (6-FAM) 5'-labeled reporter sequence-specific primer (2 min at 95 C, 20 s at 68 C and 10 min at 72 C) and these products were digested with 5U of HpaI (New England Biolabs) for 2h at 37 C. The fragments were purified using Qiaquick PCR columns (Qiagen), analyzed on an ABI 3130xL genetic analyzer (Applied Biosystems) with peak positions identified by using a set of X-rhodamine (ROX)-labeled MapMarker1000 molecular weight standards (BioVentures). The raw capillary electrophoresis data was processed using Attagraph software (Attagene).

Row | SMILES | outcome | AC50
1 | Cc1c(C)c2c(c(C)c1O)CCC(C)(COc1ccc(CC3SC(=O)NC3=O)cc1)O2 (stereo unspecified) | inactive | 
2 | C[C@]12C=CC(=O)C=C1CC[C@@H]1[C@@H]2C(=O)C[C@@]2(C)[C@H]1CC[C@]2(O)C(=O)CO |  | 29.2 µM (active)
3 | C=C(c1ccc(C(=O)O)cc1)c1cc2c(cc1C)C(C)(C)CCC2(C)C | inactive | 
4 | CC(C)(Oc1ccc(CCNC(=O)c2ccc(Cl)cc2)cc1)C(=O)O |  | 122 µM (active)
5 | CN(CCOc1ccc(CC2SC(=O)NC2=O)cc1)c1ccccn1 (stereo unspecified) | inactive | 
6 | C[C@@H]1C[C@H]2[C@@H]3CCC4=CC(=O)C=C[C@]4(C)[C@@]3(F)[C@@H](O)C[C@]2(C)[C@@]1(O)C(=O)COP(=O)(O)O | inactive | 
7 | Cc1ccc(C)c(OCCCC(C)(C)C(=O)O)c1 |  | 50 µM (active)
8 | CC(c1cc2ccccc2s1)N(O)C(N)=O (stereo unspecified) |  | 50 µM (active)
9 | CC(C)OC(=O)C(C)(C)Oc1ccc(C(=O)c2ccc(Cl)cc2)cc1 | inactive | 
10 | CC(C)(Oc1ccc(C2CC2(Cl)Cl)cc1)C(=O)O (stereo unspecified) | inactive | 
11 | Cc1cccc(Nc2cc(Cl)nc(SCC(=O)O)n2)c1C | inactive | 
